Measurements: PubChem BioAssay (NCATS)
Several values for one entry are separate records, joined by “and”; a condition that tells them apart may be missing. Equal values may be shown once. A number with no mark means an inactive call. Inconclusive results are not listed. Where a structure was tested more than once in an assay, its records may differ in their call. Activity calls are given as the source filed them. Unless noted, calls follow the shape of the dose curve; as a rule, active = well fitted curve in the direction sought with a large enough effect; inconclusive = small, poorly fitted or top-dose-only effect, or another doubt; inactive = no such curve, though single readings can be large; an effect the other way counts as inactive or inconclusive.

Tests used:
[1] = Drug repurposing screens with cells derived from glioblastoma tumor samples (AID 1345199); details: GBM patient neurospheres viability, ATP luminescence, 48 h; for Potency: tumour line A; also: potency is read from the fitted curve at half-maximal effect; as to activity, negative = cell killing: % is scaled to controls: 0 for no effect and ±100 for the full control effect; as to all read-outs here: nearly all actives have a fitted effect of over 40% in size
Summary of the method: (§1)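 Four patient lines of CD133+ GBM neurospheres were screened at several concentrations; hits were retested in those lines plus three slower-growing GBM lines, using 48-hour treatment and ATP-based viability.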

astro = control astrocytes; test: as above; details: viability, ATP luminescence, 48 h; series mostly up to 45.9 µM
Summary of the method: as §1

[2] = biological target: Nuclear receptor subfamily 1 group I member 2 (Rattus norvegicus) (UniProt Q9R1A7); test: qHTS assay for small molecule activators of the rat pregnane X receptor (rPXR) signaling pathway (AID 651751; call rule not given here; also: 0% is about no effect); details: rPXR reporter cells, luciferase (One-Glo), 24 h
[3] = qHTS assay for small molecule activators of the human pregnane X receptor (PXR) signaling pathway (AID 720659; call rule not given here; also: 0% is about no effect); details: DPX-2 HepG2 CYP3A4-luciferase, 24 h; series mostly up to 92.3 µM
[4] = qHTS assay to identify inhibitors of the type 1 interferon - major histocompatibility complex class I in skeletal muscle: Counter screen cell viability and HiBit confirmation (AID 1347412); details: iHSKM muscle cells + IFN-b, HiBiT or CellTiter-Glo, 24 h; for activity change, negative = inhibition: at 45.9 µM (top of the series); also: potency is read from the fitted curve at half-maximal effect; as to activity change, negative = inhibition: % is scaled to controls: 0 for no effect and ±100 for the full control effect; as to all read-outs here: nearly all actives have a fitted effect of over 60% in size
Summary of the method: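 Duplicate plates, pinned identically: one read for HiBiT-tagged endogenous HLA-B luminescence, the other for ATP-content viability via CellTiter Glo. Cells were genome-engineered human myoblasts given 4 ng/ml IFN-b; compounds 12-pt, 1:3 from 46 uM final; 24 hr exposure.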

[5] = at 45.9 µM (top of the series), tumour line B
[6] = at 45.9 µM (top of the series), tumour line D
[7] = at 46.1 µM (top of the series), tumour line C

Sequence of Nuclear receptor subfamily 1 group I member 2 (Rattus norvegicus) (Q9R1A7 whole entry, looked up): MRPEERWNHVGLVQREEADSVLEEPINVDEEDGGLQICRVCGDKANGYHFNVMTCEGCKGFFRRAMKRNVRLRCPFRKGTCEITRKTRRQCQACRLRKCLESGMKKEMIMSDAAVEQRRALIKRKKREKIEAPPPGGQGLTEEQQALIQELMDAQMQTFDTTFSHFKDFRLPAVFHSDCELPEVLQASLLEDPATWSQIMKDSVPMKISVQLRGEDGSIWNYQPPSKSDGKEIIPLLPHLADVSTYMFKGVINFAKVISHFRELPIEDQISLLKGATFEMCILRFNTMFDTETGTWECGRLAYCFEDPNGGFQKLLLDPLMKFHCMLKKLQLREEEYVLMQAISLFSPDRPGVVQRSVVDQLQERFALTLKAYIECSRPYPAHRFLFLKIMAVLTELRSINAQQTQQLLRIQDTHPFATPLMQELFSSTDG

Question: With `CCOC(=O)c1ccc(O)cc1` as the compound, how does the activity, negative = cell killing [1, 5] read?
Answer: -7.74%

Question: And the activity, negative = cell killing [1, 6]?
Answer: 6.74%

Question: What about the activity, negative = cell killing [1, 7] of the same compound?
Answer: -0.513%

Question: And the Potency (astro)?
Answer: inactive

Question: And the max response [2]?
Answer: 1.86%

Question: And the outcome [3]?
Answer: inactive

Question: Which activity, negative = cell killing [1, 5] does the source give for `COc1cc(C)c(Cc2cnc(N)nc2N)cc1OC` here?
Answer: -4.72%

Question: What about the activity, negative = cell killing [1, 6] of the same compound?
Answer: -19.5%

Question: What about the activity, negative = cell killing [1, 7] of the same compound?
Answer: -26.1%

Question: What about the Potency (astro) of the same compound?
Answer: inactive

Question: For `CCCCN(CCCC)CCCOC(=O)c1ccc(N)cc1`, which activity, negative = cell killing ([1]; at 20 µM (top of the series), tumour line C) is on record?
Answer: -6.46%

Question: And the activity, negative = cell killing ([1]; at 21.2 µM (top of the series), tumour line B)?
Answer: 6.6%

Question: What about the activity, negative = cell killing ([1]; at 21.2 µM (top of the series), tumour line D) of the same compound?
Answer: -16%

Question: What about the Potency (astro) of the same compound?
Answer: inactive

Question: Which activity, negative = cell killing [1, 5] does the source give for `CN1CCCCC1CCN1c2ccccc2Sc2ccc(S(C)=O)cc21` (stereo unspecified) here?
Answer: -8.07%

Question: What about the activity, negative = cell killing [1, 7] of the same compound?
Answer: -16.7% and 11.5%

Question: And the Potency (astro)?
Answer: inactive

Question: With `Cc1cc(C(C#N)c2ccc(Cl)cc2)c(Cl)cc1NC(=O)c1cc(I)cc(I)c1O` (stereo unspecified) as the compound, how does the Potency (astro) read?
Answer: 3.98 µM (active)

Question: Which results are given for `Oc1cccc(O)c1`?
Answer: activity, negative = cell killing [1, 5]: -16.6%; activity, negative = cell killing [1, 6]: -5.28%; activity, negative = cell killing [1, 7]: 27.8%; Potency (astro): inactive; max response [2]: 4.18%; outcome [3]: inactive

Question: Which activity, negative = cell killing [1, 5] does the source give for `CC(=O)O[C@@]12CO[C@@H]1C[C@H](O)[C@@]1(C)C(=O)[C@H](O)C3=C(C)[C@@H](OC(=O)[C@H](O)[C@@H](NC(=O)OC(C)(C)C)c4ccccc4)C[C@@](O)([C@@H](OC(=O)c4ccccc4)[C@H]21)C3(C)C` here?
Answer: -12.5% and -11.2%

Question: And the activity, negative = cell killing [1, 6]?
Answer: -11.2% and -24.9%

Question: And the Potency [1]?
Answer: 10 µM (active)

Question: What about the activity change, negative = inhibition ([4]; HiBiT) of the same compound?
Answer: -20.7%

Question: What about the activity change, negative = inhibition ([4]; Viability) of the same compound?
Answer: -25.4%

Question: What does the source list for `CC(C)(C)NCC(O)COc1ccc(NC(=O)NC2CCCCC2)cc1` (stereo unspecified)?
Answer: activity, negative = cell killing [1, 5]: -25.7%; Potency [1]: 31.6 µM (active); Potency (astro): inactive

Question: Which Potency (astro) does the source give for `CC/C=C(\C(=O)N[C@@H]1C(=O)N2C(C(=O)OCOC(=O)C(C)(C)C)=C(COC(N)=O)CS[C@H]12)c1csc(N)n1` here?
Answer: inactive

Question: Which Potency (astro) does the source give for `Cc1c(Cl)cccc1Nc1ccccc1C(=O)O` here?
Answer: 11.2 µM (active)

Question: Which activity, negative = cell killing [1, 5] does the source give for `CC(=O)OCC(=O)[C@@]1(O)CC[C@H]2[C@@H]3CCC4=CC(=O)CC[C@]4(C)[C@H]3C(=O)C[C@@]21C` here?
Answer: -22%

Question: What about the Potency [1] of the same compound?
Answer: 25.1 µM (active)

Question: And the Potency (astro)?
Answer: inactive

Question: Which results are given for `COC(=O)[C@H]1[C@H]2C[C@@H]3c4[nH]c5cc(OC)ccc5c4CCN3C[C@H]2C[C@@H](OC(=O)COc2ccc(OC)cc2)[C@@H]1OC`?
Answer: activity, negative = cell killing [1, 5]: -20.4%; Potency [1]: 11.2 µM (active); Potency (astro): inactive

Question: Which Potency (astro) does the source give for `CCN(CC)CCCC(C)Nc1c2ccc(Cl)cc2nc2ccc(OC)cc12` (stereo unspecified) here?
Answer: 20 µM (active)

Question: Which Potency (astro) does the source give for `N[C@H](C(=O)O)c1ccc(O)cc1` here?
Answer: inactive

Question: For `CC(C)c1c(C(=O)Nc2ccccc2)c(-c2ccccc2)c(-c2ccc(F)cc2)n1CC[C@@H](O)C[C@@H](O)CC(=O)O`, which Potency (astro) is on record?
Answer: 11.2 µM (active)

Question: With `CCCCN(CCCC)CC(O)c1cc(Cl)cc2c1-c1ccc(Cl)cc1/C2=C/c1ccc(Cl)cc1` (stereo unspecified) as the compound, how does the Potency (astro) read?
Answer: inactive

Question: What does the source list for `NCCNCCNCCNCCN`?
Answer: activity, negative = cell killing [1, 5]: -23.1%; activity, negative = cell killing [1, 6]: -12.1%; activity, negative = cell killing [1, 7]: 1.79%; Potency (astro): inactive; max response [2]: -1.57% and 1.12%; outcome [3]: inactive

Question: With `[Cl][In]([Cl])[Cl]` as the compound, how does the Potency (astro) read?
Answer: inactive

Question: And the max response [2]?
Answer: -5.11%

Question: What about the outcome [3] of the same compound?
Answer: inactive

Question: With `CCCCC(CC)COC(=O)c1ccccc1O` (stereo unspecified) as the compound, how does the activity, negative = cell killing [1, 5] read?
Answer: -9.83%

Question: What about the activity, negative = cell killing [1, 6] of the same compound?
Answer: -3.06%

Question: And the activity, negative = cell killing [1, 7]?
Answer: 2.02%

Question: And the Potency (astro)?
Answer: inactive

Question: And the max response [2]?
Answer: 2.15%

Question: What about the outcome [3] of the same compound?
Answer: inactive

Question: Which results are given for `CC(=O)Oc1ccc(C2(c3ccc(OC(C)=O)cc3)C(=O)Nc3ccccc32)cc1`?
Answer: activity, negative = cell killing [1, 5]: 0.963% and -11%; activity, negative = cell killing [1, 6]: -19.5% and -4.76%; activity, negative = cell killing [1, 7]: -13% and -13.5%; activity change, negative = inhibition ([4]; Viability): -23.2%

Question: For `CCCCCCCCCCCCOS(=O)(=O)O`, which activity, negative = cell killing [1, 5] is on record?
Answer: -29.7%

Question: What about the activity, negative = cell killing [1, 6] of the same compound?
Answer: 0.019%

Question: And the activity, negative = cell killing [1, 7]?
Answer: -0.178%

Question: What about the Potency (astro) of the same compound?
Answer: inactive

Question: What about the max response [2] of the same compound?
Answer: 1.76% [middle of 4 runs]

Question: And the outcome [3]?
Answer: inactive

Question: For `CCCc1c(OCCCCc2nn[nH]n2)ccc(C(C)=O)c1O`, which Potency (astro) is on record?
Answer: 25.1 µM (active)

Question: What about the max response [2] of the same compound?
Answer: -2.11%

Question: Which Potency (astro) does the source give for `CC(=O)Oc1c(C)c(C)c2c(c1C)CC[C@@](C)(CCC[C@H](C)CCC[C@H](C)CCCC(C)C)O2` here?
Answer: inactive

Question: With `CCOC(CN1CCN(CC(C)C(=O)c2ccccc2)CC1)c1ccccc1` (stereo unspecified) as the compound, how does the activity, negative = cell killing [1, 5] read?
Answer: -10.2%

Question: And the Potency [1]?
Answer: 12.6 µM (active)

Question: And the Potency (astro)?
Answer: inactive

Question: Which results are given for `CCOc1nc2cccc(C(=O)O)c2n1Cc1ccc(-c2ccccc2-c2nn[nH]n2)cc1`?
Answer: activity, negative = cell killing [1, 5]: 5.1%; Potency (astro): 20 µM (active)

Question: For `CN1CCN(C2Cc3ccccc3Sc3ccc(Cl)cc32)CC1` (stereo unspecified), which Potency (astro) is on record?
Answer: 22.4 µM (active)

Question: Which results are given for `c1ccc2c(CC3=NCCN3)cccc2c1`?
Answer: activity, negative = cell killing [1, 6]: -11.3% and -15.4%; activity, negative = cell killing [1, 7]: -1.52% and -0.846% and -3.97%; Potency (astro): inactive

Question: What does the source list for `O=C(CCCN1CCN(c2ccccn2)CC1)c1ccc(F)cc1`?
Answer: activity, negative = cell killing [1, 5]: -17%; Potency [1]: 8.91 µM (active); Potency (astro): inactive

Question: Which Potency (astro) does the source give for `CNC(=O)Oc1ccc2c(c1)[C@]1(C)CCN(C)[C@@H]1N2C` here?
Answer: inactive

Question: What about the max response [2] of the same compound?
Answer: 1.34%

Question: What about the outcome [3] of the same compound?
Answer: inactive

Question: For `Nc1cc(=O)[nH]c(N)n1`, which Potency (astro) is on record?
Answer: inactive

Question: With `CN1CCC[C@@H]1Cc1c[nH]c2ccc(CCS(=O)(=O)c3ccccc3)cc12` as the compound, how does the activity, negative = cell killing [1, 5] read?
Answer: -21.2%

Question: And the Potency [1]?
Answer: 14.1 µM (active)

Question: What about the Potency (astro) of the same compound?
Answer: inactive

Question: What does the source list for `CC[C@H]1CN2CCc3cc(OC)c(OC)cc3[C@@H]2C[C@@H]1C[C@H]1NCCc2cc(OC)c(OC)cc21`?
Answer: Potency ([4]; HiBiT): 0.787 µM (active); activity change, negative = inhibition ([4]; Viability): -15.7%

Question: Which Potency (astro) does the source give for `O=c1cc[nH]c(=S)[nH]1` here?
Answer: inactive

Question: With `Oc1cn2c(n1)Nc1ccc(Cl)c(Cl)c1C2` as the compound, how does the activity, negative = cell killing [1, 6] read?
Answer: -7.52%

Question: What about the activity, negative = cell killing [1, 7] of the same compound?
Answer: -8.47% and 1.08%

Question: What about the Potency (astro) of the same compound?
Answer: inactive

Question: Which Potency (astro) does the source give for `CCn1cc(C(=O)O)c(=O)c2cnc(N3CCNCC3)nc21` here?
Answer: inactive

Question: Which activity, negative = cell killing [1, 5] does the source give for `C[C@]12C[C@H](O)[C@H]3[C@@H](CCC4=CC(=O)CC[C@@]43C)[C@@H]1CC[C@@H]2C(=O)CO` here?
Answer: -17.6%

Question: And the activity, negative = cell killing [1, 6]?
Answer: -22.1%

Question: And the Potency (astro)?
Answer: inactive

Question: Which results are given for `COc1ccccc1O`?
Answer: Potency (astro): inactive; outcome [3]: inactive

Question: What does the source list for `O=S(=O)(O)c1cc(I)c(O)c2ncccc12`?
Answer: activity, negative = cell killing [1, 5]: -21.6%; activity, negative = cell killing [1, 6]: -2.75%; Potency (astro): inactive

Question: Which max response [2] does the source give for `CN(C)CCC=C1c2ccccc2CCc2ccccc21` here?
Answer: 4.03% and -3.34%

Question: With `CSc1ccc2c(c1)C(N1CCN(C)CC1)Cc1ccccc1S2` (stereo unspecified) as the compound, how does the Potency (astro) read?
Answer: 20 µM (active)

Question: With `CCN(CC)CCSC(=O)C(c1ccccc1)c1ccccc1` as the compound, how does the activity, negative = cell killing [1, 5] read?
Answer: -17.9% and -28.9%

Question: And the Potency (astro)?
Answer: inactive

Question: For `CCOc1ccc2ccccc2c1C(=O)N[C@@H]1C(=O)N2[C@@H]1SC(C)(C)[C@@H]2C(=O)O`, which Potency (astro) is on record?
Answer: inactive
